Sampled rows, rich in hits. Any-hit rate of the full collection: about 0.9%.
RN4220 kill – growth inhibition of S. aureus RN4220, primary screen, OD600. inhibition, % (test concentration not listed). 330,000 tested, 0.33% active. 16 h; in the data active = inhibition above about 85%;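 note: plate controls were untreated cells for no effect and reference antibiotic for full effect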
Mtb BioA inh – M. tuberculosis BioA enzyme inhibitors, primary screen, biochemical, plate reader, single point, HTS | 7,8-diaminopelargonic acid synthase BioA (Mycobacterium tuberculosis) | purified M. tuberculosis BioA enzyme | inhibition, % at 9.99 µM | 360,000 tested, 0.096% active | AID 602481, 2012; in the data active = inhibition above about 40%; inconclusive = no clear call, values can overlap the other calls
Mtb betalactam – beta-lactam sensitization of Mtb H37Rv, H37Rv; M. tuberculosis H37Rv growth with meropenem, percent inhibition; 330,000 tested, 0.27% active; AID 434955, 2010; inhibition, % at 25 µM; call rule not given here;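 note: growth measured after seven days incubation then overnight dye step; 0% = bacteria only wells and 100% = bacteria with antibiotic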
PfHsp40 yeast – rescue of yeast from PfHsp40 toxicity, primary screen, S. cerevisiae, ATP luminescence; AID 504582, 2011; growth rescue, % at 12.5 µM; S. cerevisiae expressing PfHsp40, growth rescue; 340,000 tested, 0.68% active; in the data active = growth rescue above about 28%, passing the limit was not always enough; inconclusive = no clear call, values can overlap the other calls;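 note: yeast W303a lacking pdr1 and pdr3 grown in galactose medium; growth measured after three days at 30 °C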
ugtP null kill – growth inhibition of ugtP-null S. aureus, primary screen, RN4220 ugtP deletion, OD600 | AID 1259309, 2017 | 330,000 tested, 0.54% active | 16 h | growth inhibition, % (no concentration beside the values); in the data active = growth inhibition above about 68%;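 note: plate controls were untreated wells for no effect and antibiotic for full effect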
* marks the source's active call; other numbers are inactive results; ? = inconclusive; . = no result shown.

SMILES	RN4220 kill	Mtb BioA inh	Mtb betalactam	PfHsp40 yeast	ugtP null kill
Cc1cccc(C)c1NC(=O)C1CCCN1S(=O)(=O)c1ccc(-c2ccc(=O)[nH]n2)s1 (stereo not given)	98*	-6	-9	2	99*
O=C(CNC(=O)c1ccc(Br)o1)NCc1ccc(Cl)cc1Cl	0	-1	-5	52*	-1
COc1cc(C=CC(=O)N2C(=O)c3cccc(N)c3C2=O)cc(OC)c1OC	11	.	.	.	-1
COc1cccc(-c2cc(C(F)(F)F)nc(N3CCC(C)CC3)n2)c1	-2	-3	6	-2	94*
COc1ccc(OC)c(CNc2ccc(F)c(Cl)c2)c1	0	.	9	38*	7
C#CCNC(=O)C1=CC(C2CCCCC2)CC(OCc2ccc(CO)cc2)O1 (stereo not given)	12	.	.	.	-6
CCn1cc(C(=O)O)c(=O)c2cc(F)c(N3CCN(S(=O)(=O)c4ccc(NC(C)=O)cc4)CC3)cc21	99*	.	90	3	99*
CC(C)CC(=O)NC(C(=O)NC(C(=O)NC(CC(C)C)C(O)CC(=O)NC(C)C(=O)NC(CC(C)C)C(O)CC(=O)O)C(C)C)C(C)C (stereo not given)	5	.	.	.	-5
S=C1NCC(CC2CCCCC2)N1CCCCC1CCCCC1 (stereo not given)	-10	.	.	.	2
Cc1ccc(OCC(=O)NC(=S)Nc2ccc(S(=O)(=O)Nc3cc(C)on3)cc2)c(Br)c1	5	0	3	73*	-3
COc1ccc(C(=O)NNC(=S)NC(=O)c2ccco2)cc1	34	.	96	4	-6
CCOC(=O)C1C2COc3ccc(OC)cc3C2N2C(=O)CN(Cc3ccco3)C(=O)[C@@]12C (stereo not given in full)	3	.	.	.	0
CC(=O)OCC1=C(C(=O)O)N2C(=O)[C@@H](NC(=O)CSc3ccncc3)[C@H]2SC1	100*	-1	.	-1	99*
O=C(Nc1ccc(C2=NCCN2)cc1)c1ccc(C(=O)Nc2ccc(C3=NCCN3)cc2)c([N+](=O)[O-])c1	.	.	99	125*	.
CC1OCC(C[N+](C)(C)C)O1 (stereo not given)	4	.	.	.	-6
N#C/C(=C\c1ccc2c(c1)OCO2)C(=O)NCc1ccco1	1	.	5	53*	0
Cc1cc(COC(=O)C2N3C(=O)C(NC(=O)COc4ccccc4)C3SC2(C)C)on1 (stereo not given)	100*	.	.	.	100*
CCCOc1ccc(C(=O)NNC(=S)NC(=O)c2ccco2)cc1	87*	.	97	108*	90*
C=C(CCC(O)C(C)(C)O)C1CC[C@]2(C)C1CCC1[C@@]3(C)CCC(=O)C(C)(C)C3CC[C@]12C (stereo not given in full)	5	.	.	.	5
S=C1NCC(c2ccccc2)N1CCCCC1CCCCC1 (stereo not given)	14	.	.	.	34
COC(=O)c1cnc(NNS(=O)(=O)c2ccc(Cl)cc2)nc1C(F)(F)F	6	-2	-1	-2	-1
O=C1NCC(Cc2ccccc2)N(CCc2cccc(F)c2)C1=O (stereo not given)	2	.	.	.	0
O=C(Nc1ccc2oc(-c3ccncc3)nc2c1)c1ccc([N+](=O)[O-])o1	100*	-1	100	1	77
FC(F)(F)c1ccc(Cl)c(NC(=S)NN=Cc2ccccc2C(F)(F)F)c1	6	.	.	.	86*
CCOC(=O)C1C2COc3ccc(Br)cc3C2N2C(=O)N(c3ccc(Br)cc3)C(=O)[C@]12C (stereo not given in full)	0	.	.	.	-9
SMILES	RN4220 kill	Mtb BioA inh	Mtb betalactam	PfHsp40 yeast	ugtP null kill
O=[N+]([O-])c1ccccc1-c1cc(-c2ccccc2)cc(-c2ccccc2)[n+]1Cc1ccccc1Cl	86*	.	100	.	98*
COc1ccc(SCC(Cc2ccccc2)N2CCC(NC(=O)OCc3ccccc3)CCC2=O)cc1 (stereo not given)	-5	.	.	.	3
COC(=O)C(NC(=O)c1ccccc1)C(C)O (stereo not given)	8	.	.	.	2
COC(=O)C1=C(c2ccc(S(C)(=O)=O)cc2)CC2CCC1N2C(=O)NCCS(C)=O (stereo not given)	7	.	.	.	-2
CC1CN(C(C)CO)C(=O)c2cccc(NC(=O)c3ccncc3)c2OC1CN(C)C(=O)Nc1ccccc1 (stereo not given)	-5	.	.	.	-14
CCCNC(=O)c1nnsc1S(=O)(=O)c1ccc(Cl)cc1	2	.	.	120*	0
O=c1c(OC2OC(CO)C(O)C(O)C2O)c(-c2ccc(O)cc2)oc2cc(O)cc(O)c12 (stereo not given)	-1	.	.	.	-4
CC(=O)Nc1ccc(NC(=O)C(C)OC(=O)c2ccc(OCc3c(C)noc3C)cc2)cc1 (stereo not given)	3	.	8	1	2
COc1ccc(NC(=O)N(C)CC2Oc3ccc(NC(=O)NC4CCCCC4)cc3C(=O)N(C(C)CO)CC2C)cc1 (stereo not given)	3	.	.	.	-4
CCOC(=O)c1cc2ccc3ccccc3c2oc1=O	1	1	7	7	10

Screening results as filed in PubChem.
